# Screening results from PubChem.
# Rab9 promoter act = activators of Rab9 promoter; Huh7 Rab9 promoter-luciferase reporter, luminescence, 24 h; Potency, µM (titrated, usually from 9.22 µM), inactives show at the top dose activation, negative = inhibition, hits mostly activators; hit rate 2.8% among 320,000; AID 485297; further: % of control where 0% means no effect; nearly all actives have a fitted effect of over 60% in size
#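 Quantitative HTS format; Huh7 Rab9-luciferase reporter cells (1500/well) receive compound 2 h post-plating, incubate 24 h at 37 °C, then get luciferase reagent for 10 min before luminescence reading.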
# NPC1 promoter act = activators of NPC1 promoter; Huh7 NPC1 promoter luciferase reporter, 24 h; Potency, µM (highest dose often 9.22 µM), inactives show at the highest dose activation, usual class: activators; hit rate 2.4% among 320,000; further: % of control where 0% means no effect; nearly all actives have a fitted effect of over 60% in size
#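 Quantitative HTS used a cell-based reporter: Huh7 cells stably bearing the NPC1 promoter upstream of luciferase were treated with compounds for 24 h, and promoter activation was read as luminescence.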
# ELG1 genotoxic = inducers of genotoxicity in HEK293T ELG1-luciferase cells. Potency, µM (series often up to 46 µM), for the others: top-dose activity change, positive = activation, hits mostly activators. hit rate 1.3% among 330,000. HEK293T ELG1-luciferase reporter, luminescence, 16 h; further: % of control where 0% means no effect; nearly all actives have a fitted effect of over 60% in size
#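 HEK293T cells expressing luciferase-tagged ELG1 were treated with compound or DMSO for 16 hr at 37°C. Luciferase activity was then read after 30 min with ONE-Glo at room temperature; rising signal flags genetic stress.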
# Luc counter = Kinase-Glo luciferase inhibition (counter-screen); Potency, µM (titrated, usually from 38.3 µM), inactives show at the highest dose activity change, negative = inhibition, usual class: inhibitors; Kinase-Glo luciferase, ATP luminescence, 8 min; Q27757; hit rate 0.28% among 200,000; AID 1379; further: on the % scale 0 is the no-effect control and ±100 the full control effect; nearly all actives have a fitted effect of over 60% in size
#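 Kinase-Glo luciferase light output from ATP and luciferin was measured with 10 uM ATP, within the enzyme's linear range. Buffer: 50 mM imidazole pH 7.2, 50 mM KCl, 7 mM MgCl2, 0.01% Tween 20, 0.05% BSA; luminescence read after 8 min at ambient temperature.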
# SMN2 splice up = increases expression of the SMN2 splice variant; hit rate 2.8% among 210,000; HEK293 SMN2-luciferase splicing reporter, luminescence, 30-36 h; AID 1458; Potency, µM (series often up to 46.1 µM), without a hit: at the highest dose activity change, positive = activation, hits mostly activators; further: % of control where 0% means no effect; nearly all actives have a fitted effect of over 55% in size
#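 HEK293 cells carry an SMN2 […]–luciferase reporter in which exon 7 inclusion puts luciferase in frame. Cells were plated 10-12 h before compound addition, then incubated 30-36 h at 37C. ONE-Glo luminescence was read; sodium butyrate at 4.5 mM final served as control.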
# FLuc modulator = firefly luciferase modulation, counter-screen for miR-21 project; purified FLuc, Km substrates, luminescence inhibition; P08659; hit rate 6.9% among 360,000; Potency, µM (doses to about 57.5 µM), without a hit: at the highest dose activity change, negative = inhibition, most hits filed as inhibitors;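 further: plate controls were vehicle for no effect and reference inhibitor for full effect; nearly all actives have a fitted effect of over 55% in size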
# Target sequence (P08659 whole entry, looked up): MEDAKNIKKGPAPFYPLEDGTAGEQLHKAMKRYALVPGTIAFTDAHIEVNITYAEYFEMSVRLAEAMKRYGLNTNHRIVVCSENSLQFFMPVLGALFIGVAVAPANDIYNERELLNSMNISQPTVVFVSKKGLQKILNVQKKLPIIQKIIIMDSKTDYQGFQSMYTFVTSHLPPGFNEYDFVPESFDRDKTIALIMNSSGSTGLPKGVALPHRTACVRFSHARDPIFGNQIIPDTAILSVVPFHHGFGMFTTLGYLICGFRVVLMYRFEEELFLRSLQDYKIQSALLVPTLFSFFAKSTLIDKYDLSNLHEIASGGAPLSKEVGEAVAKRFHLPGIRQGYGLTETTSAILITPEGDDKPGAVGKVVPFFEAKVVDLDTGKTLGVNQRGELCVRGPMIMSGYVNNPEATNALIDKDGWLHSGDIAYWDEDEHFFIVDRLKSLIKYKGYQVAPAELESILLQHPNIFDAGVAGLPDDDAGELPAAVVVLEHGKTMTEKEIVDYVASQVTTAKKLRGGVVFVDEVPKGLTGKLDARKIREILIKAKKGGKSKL
#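 Purified P. pyralis luciferase (10nM final) with 10uM D-luciferin and 10uM ATP (Km levels) in 50mM Tris acetate pH 7.5, 10mM Mg acetate, 0.01% Tween-20, 0.05% BSA; qHTS 6-point titration, ~60 µM downward; luminescence read.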
# The depositor's hits bear a star; ? = inconclusive; / = no result shown; [ ] = dose if it differs, or a comment. Hits are enriched below; roughly 7.5% of the tested compounds scored in any of these assays. The call rests on the fitted dose curve; in most records, active means well fitted curve in the direction sought with a large enough effect; inconclusive means small, poorly fitted or top-dose-only effect, or another doubt; inactive means no such curve, though single readings can be large; an effect the other way counts as inactive or inconclusive. Potency means the concentration at half of the fitted maximal effect.
SMILES,Rab9 promoter act,NPC1 promoter act,ELG1 genotoxic,Luc counter,SMN2 splice up,FLuc modulator
Cc1occc1C(=O)NNC(=O)c1cccc(F)c1,7.6%,-0.1%,2.6%,2.6%,12.0%,-2.1%
CCOC(=O)c1cccc(NC(=O)c2cc3c(Cl)nc4ccc(C)cc4c3s2)c1,/,/,/,/,-0.5%,-2.8%
Cc1ccc(Cl)cc1NC(=O)Cn1cc(S(=O)(=O)Cc2ccccc2Cl)c2ccccc21,/,/,/,/,/,4.9%
COc1cccc(C(=O)OCC(=O)c2c[nH]c3ccccc23)c1O,17.0%,12.7%,?,-2.8%,24.8%,19µM*
CCOc1cc2[nH]c(=O)n(CCCCC(=O)N3CCN(c4ccccc4OC)CC3)c(=O)c2cc1OCC,/,/,/,/,/,1.4%
CCN(CC)c1ccc(NC(=O)c2cccc(C)c2OC)c(C)c1,?,1.12µM*,?,-12.2%,?,10.7µM*
Cc1ccc(CNC(=O)Cn2c3ncccc3c(=O)n2-c2ccc(C)cc2)cc1,/,/,/,/,/,-7.0%
CCC(=O)Nc1nc2ccc3nc(C)sc3c2s1,3.98µM*,?,8.2µM*,3.3%,11.2µM*,?
COCCNC(=O)c1noc2c1CCc1cc(OC)ccc1-2,?,3.55µM*,?,-1.6%,7.94µM*,?
Cc1cc(C)n(-c2nc(-c3ccc(Cl)cc3)cs2)n1,3.55µM*,?,?,-4.1%,13.1%,5.36µM*
Oc1c(Cl)cc(Cl)cc1C=Nc1cc(C(F)(F)F)ccc1N1CCc2ccccc2C1,?,?,?,/,/,1.9µM*
Fc1ccccc1-c1nc2nc3ccccc3nc2n1CC1CCCO1 (stereo unspecified),-0.8%,-3.6%,-0.5%,/,/,-7.8%
COc1ccc2c(c1)CCc1c(C(=O)NCCN3CCOCC3)noc1-2,-2.5%,-0.7%,2.1%,1.2%,-6.1%,-16.1%
Cc1ccccc1OCC(=O)Nc1ccccc1OCc1cc(=O)n2ccccc2n1,/,/,/,/,/,10.7µM*
Cc1cc(NC(=O)c2ccc3c(c2)OCCO3)ccc1NC(=O)c1cc2ccccc2o1,17.2%,14.9%,-13.5%,2.8%,-32.2%,2.69µM*
O=C(c1ccc(-c2ccccc2)cc1)C1CCCN(Cc2ccncc2)C1 (stereo unspecified),1.26µM*,3.98µM*,?,-1.8%,/,7.57µM*
CN(C)S(=O)(=O)c1cccc(C(=O)OCC(=O)Nc2ccc3c(c2)OCCO3)c1,-2.7%,-3.5%,4.1%,/,/,?
Cc1cccc(C2Nc3cccc4cccc(c34)N2)c1,10.7%,?,-0.1%,/,/,21.3µM*
Cc1nc2ccc(S(=O)(=O)N(CC(=O)Nc3cccc(C)c3C)Cc3ccccc3)cc2s1,/,/,/,/,/,1.3%
O=C(O)c1cc(=O)c2ccc(Cl)cc2[nH]1,/,/,/,-0.9%,21.0%,/
CN(C(=O)CSc1nnc(-c2cccnc2)o1)C1CCCCC1,-0.9%,-1.0%,0.6%,/,/,-2.1%
Cc1ccc(Cn2nc(C)cc2C(=O)Nc2ccc(Cl)cc2)cc1,9.2%,14.5%,3.2%,/,/,?
COc1cc(/C=C2\C(=N)N3N=C(S(C)(=O)=O)SC3=NC2=O)ccc1OC(=O)c1cccs1,5.6%,3.4%,0.5%,/,/,21.3µM*
O=C(NCc1ccco1)c1cc(-c2ccccc2)on1,2.82µM*,?,18.4µM*,-2.8%,12.6µM*,?
O=C(O)c1cccc(NC(=S)N/N=C/c2ccccc2OCc2ccc(Br)cc2)c1,18.1%,26.7%,16.3%,-3.3%,?,23.9µM*
SMILES,Rab9 promoter act,NPC1 promoter act,ELG1 genotoxic,Luc counter,SMN2 splice up,FLuc modulator
CC(C)c1ccc(NC(=S)N2CCCC2)cc1,2.24µM*,2.51µM*,?,/,/,23.9µM*
COc1ccc(C(=O)Oc2ccc(/C=N/Nc3ccc(Cl)c(C(=O)O)c3)cc2OC)cc1,?,?,9.7%,/,/,?
COc1cccc(NC(=O)Nc2ccccc2Br)c1,?,24.0%,7.1%,-16.3%,/,12µM*
COc1ccccc1CNC(=O)c1cc(Sc2cccc(Cl)c2)nc2ccccc12,/,/,/,/,/,-1.4%
O=C(COC(=O)C1CC2CCCC(C1)C2=O)NNC(=O)c1ccccc1F (stereo unspecified),-0.1%,-1.1%,-0.6%,/,/,-1.4%
O=C(CSc1nc2ccccc2[nH]1)NCc1ccco1,13.4%,8.3%,?,0.9%,15.8%,-12.6%
COc1ccc2nc(SCC(=O)N3CC(=O)Nc4ccccc43)c(C#N)cc2c1,-11.9%,-7.9%,-9.0%,2.7%,10.5%,?
COc1ccccc1C(=O)NNC(=O)c1cccc(O)c1,?,?,?,/,/,12µM*
COc1cccc(C(=O)Nc2ccc(NC(=O)C3CC3)cn2)c1,3.16µM*,2µM*,?,?,42.7%,7.57µM*
COc1ccc2cc(C(N)=O)/c(=N\NC(=O)c3ccccc3)oc2c1,0.708µM*,0.891µM*,?,/,/,10.7µM*
O=C(Nc1ccc(N2CCCCC2)cc1)c1ccc([N+](=O)[O-])o1,2.51µM*,0.501µM*,6.51µM*,/,/,1.51µM*
COc1ccc(-c2nsc(NC(=O)c3oc4ccc(Cl)cc4c3C)n2)cc1,/,/,/,/,3.9%,-15.8%
Cc1cccc(NC(=O)CN2C(=O)N/C(=C\c3ccc(N4CCOCC4)cc3)C2=O)c1,?,?,?,3.1%,11.2µM*,3.01µM*
O=C(/C=C/c1c(Cl)cccc1Cl)NCc1ccco1,?,-2.7%,8.4%,6.0%,7.8%,-0.1%
COc1ccccc1NC(=O)c1ccc(-c2ccccc2F)o1,?,18.1%,7.6%,0.4%,?,-8.2%[2.3 µM]
Cc1ccc2nc(/C(C#N)=N/O)[nH]c2c1,-9.0%,8.1%,-4.1%,-0.1%,4.8%,13.5µM*
Cc1ccc(/C=C/C(=O)Nn2cnnc2)cc1,-8.7%,-4.6%,8.8%,-7.8%,-6.3%,5.36µM*
CCOC(=O)c1ccc(NC(=O)C(CC)Sc2nncn3c2cc2oc(C)cc23)cc1 (stereo unspecified),/,/,/,/,/,2.7%
COc1ccc(CCNC(=O)c2[nH]c(C)c(C(C)=O)c2C)cc1OC,2.7%,2.4%,-1.1%,3.9%,?,5.9%
O=C(Nc1ccccc1)N1CC=C(c2ccccc2)CC1,1.58µM*,2.24µM*,2.59µM*,1.0%,12.6µM*,4.78µM*
CCN(CC)c1ccc(-c2nn3c(-c4n[nH]c5c4CCC5)nnc3s2)cc1,-13.3%,-8.9%,1.2%,-5.6%,4.1%,21.3µM*
Cc1ccc(NC(=O)C2COc3ccccc3O2)cc1 (stereo unspecified),3.55µM*,2.82µM*,?,/,/,23.9µM*
O=S(=O)(Nc1ccon1)c1ccc(F)c(F)c1,-3.5%,-4.8%,10.1%,/,/,5.7%
CC1Sc2ccc(C(=O)O)cc2NC1=O (stereo unspecified),-2.9%,-0.6%,-0.1%,25.3%,-24.8%,1.3%
